Screening results from PubChem.
Rows were chosen to be rich in hits. Some 1% of all compounds tested hit in one or more screens of this group.
iPSC survival up = enhancers of human iPSC single-cell survival; survival enhancement, % at 20 µM; hit rate 0.044% among 360,000; hiPSC single-cell survival, ATPlite luminescence; 100% = ROCK inhibitor wells, 0% = DMSO; in the data active = survival enhancement above about 18%;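 note: cells exposed to compounds for 16 hours before the ATP read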
V-ATPase pHluor = yeast V-ATPase proton transport regulation by pHLuorin. hit rate 0.37% among 350,000. response, % at 10 µM. S. cerevisiae, pHLuorin cytosolic pH fluorescence; in the data active = response mostly above about 7.3%, no sharp cut-off; inactive = mostly below about 5.4%; note: actives read high
Yeast superoxide = yeast age-related superoxide inhibition as caloric restriction mimetic. S. cerevisiae aged cells, superoxide DHE fluorescence; active compounds read low. superoxide response (% of plate mean), % at 10 µM. hit rate 0.18% among 330,000. AID 2690;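 active = superoxide response under a set limit, about three screen SD below normal, cut at about 65% in these data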;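 note: yeast aged for seven days with compound at 30 °C before DHE staining; 100% = average MFI of all compound-treated wells on the plate with controls excluded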
CTSL1 counter = cathepsin L1 inhibition, PFM18AAP counter-screen; recombinant F. hepatica cathepsin L1, Z-Leu-Arg-MCA fluorescence; inhibition, % at 5.96 µM; hit rate 0.49% among 300,000;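 active = inhibition above the mean of all tested compounds plus 3 SD, set per screening campaign, cut at about 17% in these data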;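 note: 0% = plate median of test compound wells and 100% = 1 µM Z-Phe-Ala-diazomethylketone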
V-ATPase pH SP = yeast V-ATPase proton transport regulation | hit rate 2% among 980 | shares compounds with V-ATPase pHluor | response, % at 10 µM | AID 602197 | S. cerevisiae pHLuorin cytosolic pH; in the data active = response above about 24%;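 note: plate controls were vehicle wells for no effect and positive control wells for full effect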
* marks the source's active call; other numbers are inactive results; · = not tested or not shown.

SMILES | iPSC survival up | V-ATPase pHluor | Yeast superoxide | CTSL1 counter | V-ATPase pH SP
CCn1c(=N)n(CC(O)c2ccccc2)c2ccccc21 (stereo not given) | 4.5 | 27.5* | 98.8 | 6.8 | 0.8
O=C(NCC(c1ccco1)N1CCCC1)c1sc2cc(F)ccc2c1Cl (stereo not given) | -1.8 | 8.6* | 89.7 | · | 3.5
O=c1ccc(OCCOc2ccccc2)nn1-c1ccccc1 | 3.4 | 14.7* | 88.2 | -1.2 | 6.5
O=S(=O)(c1ccc(S(=O)(=O)N(Cc2ccco2)Cc2ccccc2Cl)cc1)N1CCCC1 | -0.2 | · | 105.8 | 1.1 | ·
COc1ccc(NC(=O)CN(C)S(=O)(=O)c2ccc3c(c2)NC(=O)CS3)cc1 | -0.1 | -0.8 | 99.1 | -1.7 | ·
Cc1ccc(Nc2nnc(C)c3ccccc23)c(C)c1 | -0.1 | 12.4* | 93.6 | -0.8 | 9.1
O=C(O)CCC(=O)Nc1ccc(F)cc1 | -0.5 | 0.6 | 94.6 | -1.6 | ·
Clc1cccc(CSC2=NCCCN2)c1 | · | -1.7 | 97.1 | 8.6 | 2.7
CCN(CC)CCCn1c(C)cc2c(c1=O)C(c1cc(OC)c(OC)cc1OC)C(C#N)=C(N)O2 (stereo not given) | -0.2 | 5.1 | 102.8 | -2.7 | ·
O=C1N=C(N2CCCC2)S/C1=C\c1cn[nH]c1-c1ccccc1 | · | · | 120.2 | 1.9 | ·
Cc1ccc(S(=O)(=O)N(C)Cc2ccc(C(=O)N/N=C3\CCCC(=O)C3)cc2)cc1 | -0.4 | 3.1 | 102.3 | 1.6 | ·
O=C(Nc1cccc(S(=O)(=O)N2CCOCC2)c1)C1CC1 | 0.3 | -0.9 | 83.2 | · | ·
CC1CCc2c(sc(NC(=O)Cn3nc(C(F)(F)F)c4c3CCCCC4)c2C#N)C1 (stereo not given) | 0.8 | -0.5 | 98.8 | 0.5 | ·
Cc1ncsc1CCOC(=O)c1ccc([N+](=O)[O-])cc1 | 5.1 | 45.1* | 101.5 | -1.6 | -1.1
COc1ccc(OC)c(C2CC(=O)N3CN(c4cccc(Cl)c4C)CSC3=C2C#N)c1 (stereo not given) | 1.4 | -1.1 | 89.0 | 4.7 | ·
CN1CCN(CC(=O)Nc2c(C(=O)C3CC3)oc3ccccc23)CC1 | 1.0 | -2.5 | 99.8 | 1.3 | ·
Nc1ccccc1NC1=CC(=O)CC(c2ccco2)C1 (stereo not given) | -2.0 | 10.7* | 96.7 | 0.2 | 0.9
O=C(c1cccc(S(=O)(=O)N2CCc3ccccc3C2)c1)N1CCN(c2ccc(O)cc2)CC1 | -1.1 | 3.6 | 103.1 | 1.9 | ·
O=C(NCCCNC(=O)c1ccc(F)cc1)c1ccc(F)cc1 | -0.2 | 4.5 | 102.9 | 3.1 | 0.8
O=C(COC(=O)CCC(=O)c1ccc(F)cc1)NCCc1ccccc1 | 3.6 | 0.6 | 111.0 | · | -5.8
CCOC(=O)CSCC(=O)Nc1c(C(=O)C2CC2)oc2ccccc12 | -1.5 | 7.5* | 108.1 | 3.8 | 1.0
O=C(Nc1ccccc1N1CCOCC1)c1ccc([N+](=O)[O-])o1 | -0.1 | 25.2* | 114.3 | 5.0 | 90.5*
CC1CN(c2cc(=O)n(-c3ccc(Cl)cc3)c(=O)[nH]2)CC(C)O1 (stereo not given) | 3.9 | 1.2 | · | · | ·
CC1CCCN(S(=O)(=O)c2ccc(C(=O)Nc3nnc(-c4ccccc4Cl)o3)cc2)C1 (stereo not given) | -1.6 | 0.4 | 105.8 | -0.1 | ·
COc1ccc(CN2C(=O)c3ccccc3C2C(=O)NC2CCCC2)c(OC)c1 (stereo not given) | -0.3 | 9.8* | 90.9 | -3.3 | 0.5
SMILES | iPSC survival up | V-ATPase pHluor | Yeast superoxide | CTSL1 counter | V-ATPase pH SP
CCn1c(SCC(=O)Nc2nc3ccccc3s2)nnc1-c1ccc(Br)cc1 | -1.3 | 15.4* | 93.9 | -0.4 | 1.2
CCOC(=O)Cn1c(=O)c(-c2cc(Br)ccc2N)nc2ccccc21 | -0.5 | 31.2* | 101.0 | -2.8 | 16.6
CN1OC[C@@H]2CN(Cc3ccccc3)[C@H](c3cccc(Oc4ccccc4)c3)C[C@@H]21 | 3.4 | -0.3 | · | · | ·
Cc1nc2c(=O)oc3ccccc3c2n1-c1ccccc1 | 1.2 | 1.7 | 94.7 | -2.1 | ·
COc1ccc([C@H]2[C@@H]3C=CCC[C@@]3(C)C(=O)N2Cc2ccccc2)cc1Cl | 0.4 | 0.6 | 89.0 | 0.3 | ·
CN(C)/C=N/c1sc2c(c1C#N)CCCC2 | 0.5 | 11.4* | 106.2 | -5.1 | 4.6
COc1ccccc1NS(=O)(=O)c1ccc(C)c(C(=O)NCc2cccnc2)c1 | 1.0 | 4.7 | 99.9 | · | ·
Cc1ccccc1N1CCN(C2=NC(=O)/C(=C/c3cn[nH]c3-c3ccccc3)S2)CC1 | -1.6 | 8.3* | 114.2 | -7.9 | -3.5
O=C(c1ccc(CS(=O)c2ccc(Br)cc2)o1)N1CCN(C2CCCCC2)CC1 (stereo not given) | 5.7 | 79.2* | · | · | 2.3
O=C(CCc1nnc2ccc(NCc3ccc(F)cc3)nn12)NC1CCCC1 | 0.7 | 0.2 | 110.1 | -3.6 | ·
O=C(Nc1ccc2[nH]c(=O)[nH]c2c1)c1cccc([N+](=O)[O-])c1 | 0.3 | 8.9* | 102.2 | 0.7 | -1.3
CCCCN(C)CCCNC(=O)CN1C(=O)CSc2ccc(S(=O)(=O)N3CCOCC3)cc21 | -0.2 | 9.5* | 99.2 | 5.2 | 1.4
Cc1cc(=O)cc(C)n1-c1ccc(Cl)cc1 | 0.1 | 2.2 | 94.5 | 0.0 | 3.1
Cc1cc(=O)n(-c2ccc(Cl)cc2)c(=O)[nH]1 | -0.7 | 3.8 | 88.9 | 2.1 | -1.1
O=Nc1c(O)c2ccccc2c2ccccc12 | -0.7 | -3.2 | 94.8 | 6.4 | ·
NC(=S)N/N=C/c1ccc2ccccc2c1 | -1.1 | 0.6 | 79.4 | 3.7 | ·
O=C(Cc1ccccc1)NC(=S)Nc1ccc(OC(F)F)cc1 | -0.6 | -3.5 | 101.5 | 3.9 | ·
NC(=O)CC(c1ccccc1)c1ccco1 (stereo not given) | -0.4 | 0.4 | 111.5 | 0.6 | ·
COc1ccc(-c2cc(C(=O)NCCCn3ccnc3)no2)cc1OC | 5.6 | 11.8* | 100.0 | 0.1 | -0.8
O=C(O)CCC(=O)NCC(=O)c1ccc(F)cc1 | 0.3 | 8.5 | 109.6 | 13.6 | -0.6
CCOC(=O)c1ccc(NC(=O)c2nc(S(=O)(=O)Cc3ccccc3)ncc2Cl)cc1 | 20.5* | -0.9 | 93.5 | 1.9 | ·
NC(=O)Cn1nnc(-c2ccccc2NC(=O)c2cnccn2)n1 | 1.7 | -6.3 | 111.3 | 6.7 | ·
CCOC(=O)C(CC)Sc1ccc2nnc(-c3cccnc3)n2n1 (stereo not given) | 0.7 | 1.0 | 87.0 | -1.2 | ·
O=C1C(=O)c2ccc(-c3ccccc3)cc2-c2ccccc21 | -6.3 | 6.4 | 110.5 | 109.4* | ·
COc1cc(/C=N/NC(N)=S)cc(Br)c1OCc1ccccc1F | -1.7 | -2.3 | 120.7 | 5.2 | ·
Cc1cc(=O)[nH]n(CCO)c1=O | 0.3 | 13.0* | 96.1 | -0.5 | -1.6
N#CC(=C1CCCC1)c1nc(-c2ccccc2)cs1 | -3.2 | 9.7* | 95.2 | 4.1 | -4.0
CCn1cc(C(=O)NCc2ccc(C)cc2)c(=O)c2cc(S(=O)(=O)N(C)C)ccc21 | -0.4 | -1.6 | 104.2 | 2.8 | ·
